Measurements as given in PubChem BioAssay.
Several values for one entry are separate records, joined by “and”; a condition that tells them apart may be missing. Equal values may be shown once. Activity calls are given as the source filed them.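 Rule for the calls, unless noted: active = thallium flux through the channel raised or lowered by more than 3 SD from vehicle-only wells, actives on both sides; inactive = the rest.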

Assays:
[1] = biological target: 6-phosphogluconate dehydrogenase, decarboxylating (Homo sapiens) (UniProt P52209); assay: inhibition of human phosphogluconate dehydrogenase – biochemical, recombinant enzyme, NADPH absorbance, primary screen (AID 1159550;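 active = at least 20% inhibition of 6-phosphogluconate dehydrogenase activity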); details: recombinant 6PGD, NADPH absorbance 341 nm; at 10 µM; stronger effect = higher value
Chain of 6-phosphogluconate dehydrogenase, decarboxylating (Homo sapiens) (P52209 whole entry, looked up): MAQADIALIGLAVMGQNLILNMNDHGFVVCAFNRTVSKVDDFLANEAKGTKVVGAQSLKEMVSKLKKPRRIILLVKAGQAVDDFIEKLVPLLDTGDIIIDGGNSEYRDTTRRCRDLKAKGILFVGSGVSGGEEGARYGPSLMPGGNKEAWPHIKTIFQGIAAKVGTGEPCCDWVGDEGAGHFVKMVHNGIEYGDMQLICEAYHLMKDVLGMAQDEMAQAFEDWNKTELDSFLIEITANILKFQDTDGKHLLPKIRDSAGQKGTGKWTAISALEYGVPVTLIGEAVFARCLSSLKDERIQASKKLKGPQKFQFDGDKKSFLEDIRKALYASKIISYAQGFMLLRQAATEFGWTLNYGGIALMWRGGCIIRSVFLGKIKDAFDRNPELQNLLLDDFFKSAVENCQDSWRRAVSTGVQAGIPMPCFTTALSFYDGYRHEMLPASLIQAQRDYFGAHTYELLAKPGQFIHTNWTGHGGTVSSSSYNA

[2] = compounds altering viability of human ES cells (AID 493140; call rule not given here;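 note: cells exposed to compounds for four days before counting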); details: human embryonic stem cell survival screen; stronger effect = higher value
[3] = EMT-state selective cytotoxicity in co-culture – imaging, PC-3E GFP, TEM4-18 mCherry, primary screen (AID 1345086;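 active = compounds killing one labelled cell type while sparing the other, by normalised counts and ratio limits, not self-fluorescent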;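 for all read-outs here: cells exposed to compound for 72 h before imaging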;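 for red/green cell ratio (normalised): normalised mesenchymal count divided by normalised epithelial count so high means epithelial killing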); details: PC-3E GFP / TEM4-18 mCherry co-culture, imaging cell counts, at 1 µM; for red/green cell ratio (normalised): actives lie on both sides, counts scaled to control wells, 1 = unselective
[4] = MELAS cybrid and Rieske KO viability enhancers – cell-based, MELAS cybrids, Rieske KO mouse fibroblasts, CellTiter-Glo, primary screen (AID 1508586;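 active = mean z-score across replicates of 1.96 or higher in either the MELAS or the Rieske mutant cell line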;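 note: z relative to plate mean and SD of compound and empty wells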); details: low glucose
[5] = biological target: NAD(+) hydrolase SARM1 (Homo sapiens) (UniProt Q6SZW1); assay: blocking NAD cleavage by SARM1 SAM-TIR – cell lysate, NAD-Glo luminescence (AID 1508614;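 active = compound whose remaining NAD level is above about 45 nM, limit read from the data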;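 note: higher remaining NAD means stronger inhibition of SARM1 NADase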); details: SAM-TIR HEK293T lysate NADase, at 1 µM, stronger effect = higher value
Chain of NAD(+) hydrolase SARM1 (Homo sapiens) (Q6SZW1 whole entry, looked up, the tested form may be a part): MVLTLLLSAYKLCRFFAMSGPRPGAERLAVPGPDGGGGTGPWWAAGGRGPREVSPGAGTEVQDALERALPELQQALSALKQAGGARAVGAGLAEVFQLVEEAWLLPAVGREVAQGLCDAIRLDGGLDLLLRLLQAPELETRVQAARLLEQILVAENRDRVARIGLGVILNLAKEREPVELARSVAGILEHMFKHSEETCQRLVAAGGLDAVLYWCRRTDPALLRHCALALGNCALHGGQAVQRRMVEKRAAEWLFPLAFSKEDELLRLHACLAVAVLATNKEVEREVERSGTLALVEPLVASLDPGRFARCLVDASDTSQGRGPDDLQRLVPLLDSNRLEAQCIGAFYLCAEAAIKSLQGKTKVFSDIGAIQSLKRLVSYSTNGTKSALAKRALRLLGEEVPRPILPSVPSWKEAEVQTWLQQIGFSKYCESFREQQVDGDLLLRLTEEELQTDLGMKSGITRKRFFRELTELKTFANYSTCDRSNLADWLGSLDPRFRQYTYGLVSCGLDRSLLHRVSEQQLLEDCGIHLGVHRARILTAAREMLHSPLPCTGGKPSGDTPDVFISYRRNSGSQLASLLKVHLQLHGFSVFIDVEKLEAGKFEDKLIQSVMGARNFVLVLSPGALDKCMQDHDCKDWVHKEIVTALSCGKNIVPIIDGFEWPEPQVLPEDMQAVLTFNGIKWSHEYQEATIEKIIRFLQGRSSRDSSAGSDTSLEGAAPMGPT

[6] = biological target: Mitogen-activated protein kinase 7 (Homo sapiens) (UniProt Q13164); assay: Gal4-ERK5 driven luciferase induction – cell-based, HTS, primary screen (AID 1508626;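 active = luciferase signal above three times the same-plate solvent-only control wells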;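 note: luciferase driven by Gal4-ERK5 fusion binding five Gal4 sites before minimal TATA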); details: HeLa Gal4-ERK5 transactivation, 18 h, at 5 µM, stronger effect = higher value
Chain of Mitogen-activated protein kinase 7 (Homo sapiens) (Q13164 whole entry, looked up, the tested form may be a part): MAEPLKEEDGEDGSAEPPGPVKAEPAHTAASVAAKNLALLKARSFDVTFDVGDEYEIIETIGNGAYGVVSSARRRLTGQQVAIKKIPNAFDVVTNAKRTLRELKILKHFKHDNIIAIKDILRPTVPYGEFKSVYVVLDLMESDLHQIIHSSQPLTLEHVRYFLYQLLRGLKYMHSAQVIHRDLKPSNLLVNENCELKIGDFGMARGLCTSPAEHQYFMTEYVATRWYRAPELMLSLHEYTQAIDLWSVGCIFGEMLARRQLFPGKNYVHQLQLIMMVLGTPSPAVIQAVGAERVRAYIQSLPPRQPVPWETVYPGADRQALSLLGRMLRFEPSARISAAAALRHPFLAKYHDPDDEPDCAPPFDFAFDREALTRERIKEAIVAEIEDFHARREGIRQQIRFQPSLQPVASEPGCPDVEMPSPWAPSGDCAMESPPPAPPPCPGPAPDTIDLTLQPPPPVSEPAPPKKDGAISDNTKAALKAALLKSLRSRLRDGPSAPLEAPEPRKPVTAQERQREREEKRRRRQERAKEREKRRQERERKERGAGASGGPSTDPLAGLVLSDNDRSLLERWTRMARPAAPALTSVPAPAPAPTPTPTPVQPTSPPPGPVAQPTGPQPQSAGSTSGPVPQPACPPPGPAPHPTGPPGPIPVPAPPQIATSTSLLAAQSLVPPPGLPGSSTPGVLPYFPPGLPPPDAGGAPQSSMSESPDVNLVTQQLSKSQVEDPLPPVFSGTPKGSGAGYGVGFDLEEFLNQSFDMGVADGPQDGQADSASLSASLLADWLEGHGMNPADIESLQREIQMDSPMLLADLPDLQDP

[7] = galactose survival enhancers in mitochondrial complex I cybrids – cell-based, galactose medium, ATP luminescence, primary screen (AID 1645843;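 active = z-score of at least 1.8 in each of two replicates, scored against plate mean and spread of sample wells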;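 note: positive z means more ATP and so rescue of galactose-driven cybrid death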); details: complex I mutant cybrid cells, 72 h, stronger effect = higher value
F380Y = assay: BK channel mutant inhibitors and activators – cell-based, U2OS BacMam, thallium flux, beta subunits, selectivity assay, profiling panel (AID 1259406); details: U2OS BacMam BK variants, at 30 µM;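 note: initial slope of Thallos dye fluorescence rise after thallium is added; log ratio against the mean of 0.3% DMSO vehicle wells on the same plate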
F380Y/beta2Delta = assay: as above; details: U2OS BacMam BK variants, at 30 µM
[8] = biological target: Calcium-activated potassium channel subunit alpha-1 (Homo sapiens) + Leucine-rich repeat-containing protein 26 (Homo sapiens) (UniProt Q12791+Q2I0M4); assay: as above; details: U2OS BacMam BK variants, F380Y/Slo1WT/gamma1, at 30 µM
Chain of Calcium-activated potassium channel subunit alpha-1 (Homo sapiens) + Leucine-rich repeat-containing protein 26 (Homo sapiens) (Q2I0M4 whole entry, looked up, one chain of several): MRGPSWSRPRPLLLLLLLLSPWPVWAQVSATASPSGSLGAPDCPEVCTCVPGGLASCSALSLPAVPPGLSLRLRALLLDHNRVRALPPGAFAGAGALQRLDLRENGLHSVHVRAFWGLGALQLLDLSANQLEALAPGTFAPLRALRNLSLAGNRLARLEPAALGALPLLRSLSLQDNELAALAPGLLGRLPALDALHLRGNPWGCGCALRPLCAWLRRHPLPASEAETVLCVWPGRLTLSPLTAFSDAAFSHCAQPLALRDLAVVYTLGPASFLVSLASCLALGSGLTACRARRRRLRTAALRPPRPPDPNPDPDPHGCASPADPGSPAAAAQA

R275C = assay: as above; details: U2OS BacMam BK variants, at 30 µM
R275C/beta1 = assay: as above; details: U2OS BacMam BK variants, at 30 µM
R275C/beta2Delta = assay: as above; details: U2OS BacMam BK variants, at 30 µM
[9] = P. berghei load reduction in hepatocytes – cell-based, HepG2, luciferase luminescence, HepG2 viability, primary screen (AID 624349; in the data active = parasite load remaining mostly below about 12%, no sharp cut-off; inactive = mostly above about 10%;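 note: 100% = mean of DMSO negative control wells on the same plate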); details: P. berghei liver stage in HepG2, luciferase luminescence, concentration not given here; parasite load remaining: stronger effect = lower value; viability: measured here: HepG2 viability without parasites
[10] = viability loss with induced miR-34 in A549 – imaging, A549 dox-inducible miR-34, nuclei and caspase counts, primary screen (AID 1347080;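 active = compounds whose cell count with miR-34 switched on is under 0.7 times the count with it off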); details: A549 miR-34 inducible, Hoechst nuclei count, 48 h
[11] = tested on: Hepatitis C virus NS3 helicase; assay: blockers of NS3h binding to DNA – biochemical, fluorescence polarization, NIH Clinical Collection, primary screen (AID 743270; call rule not given here); details: NS3 helicase binding to Cy5-dT15 DNA, stronger effect = higher value, concentration not given here
[12] = biological target: Single-stranded DNA-binding protein (Escherichia coli (strain K12)) (UniProt P0AGE0); assay: SSB-ssDNA binding inhibitors – biochemical, fluorescence polarization, NIH Clinical Collection, counter-screen for HCV NS3 helicase inhibitor project (AID 743271; in the data active = inhibition above about 28%); details: E. coli SSB-DNA binding, stronger effect = higher value, concentration not given here
[13] = compounds distorting NS3 helicase fluorescence signal – biochemical, NIH Clinical Collection, artefact control for HCV NS3 helicase inhibitor project (AID 743272; call rule not given here;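 note: HCV NS3 helicase with a Cy5 labelled single stranded DNA probe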); details: fluorescence interference counterscreen, HCV NS3 helicase assay; stronger effect = lower value
[14] = signal quenchers or enhancers, Cy5 substrate/SSB – biochemical, NIH Clinical Collection, E. coli SSB, artefact control for HCV NS3 helicase inhibitor project (AID 743268; call rule not given here); details: Cy5-oligo bound E. coli SSB, fluorescence interference
[15] = measured here: epithelial PC-3E GFP cell survival
[16] = measured here: mesenchymal TEM4-18 mCherry cell survival
[17] = MELAS cybrid survival, CellTiter-Glo 48 h, stronger effect = higher value
[18] = Rieske KO mouse fibroblast survival, CellTiter-Glo 72 h
[19] = stronger effect = lower value, cell number ratio, induced over uninduced
[20] = measured here: relative caspase fold change +Dox/-Dox
[21] = measured here: total cells with miR-34 induction, stronger effect = lower value
[22] = measured here: total cells without miR-34 induction

## NC(=O)NCC(N)C(=O)O (centres undefined)
[1]
  inhibition: -2.17% (inactive)

## N[C@@H](C=O)[C@@H](O)[C@H](O)[C@H](O)CO
[1]
  inhibition: -0.658% (inactive)

## Clc1ccccc1CN1CCc2sccc2C1
[2]
  survival: 17.8 (inactive)
[3]
  red/green cell ratio (normalised): 0.9 (inactive)
[3]; [15]
  normalised cell number: 1.03
[3]; [16]
  normalised cell number: 0.94
[4]; [17]
  z-score: 0.708 (inactive) and -0.623 (inactive)
[4]; [18]
  z-score: 0.315 and 0.0692
[5]
  remaining NAD: 10 nM (inactive)
[6]
  luciferase signal: 52 AU (inactive)
[7]
  z-score: -1.11 (inactive) and 0.17 (inactive)
F380Y
  log fold change Tl+ flux: -0.26 (active)
F380Y/beta2Delta
  log fold change Tl+ flux: -0.214 (active)
[8]
  log fold change Tl+ flux: -0.00222 (inactive)
R275C
  log fold change Tl+ flux: -0.105 (inactive)
R275C/beta1
  log fold change Tl+ flux: -0.145 (active)
R275C/beta2Delta
  log fold change Tl+ flux: -0.13 (active)

## Cc1ccc(/C(=C\CN2CCCC2)c2ccccn2)cc1
[2]
  survival: 11.5 (inactive)
[1]
  inhibition: 2.89% (inactive)
[3]
  red/green cell ratio (normalised): 1.28 (inactive)
[3]; [15]
  normalised cell number: 0.94
[3]; [16]
  normalised cell number: 1.2
[4]; [17]
  z-score: 0.293 (inactive) and -0.295 (inactive)
[4]; [18]
  z-score: 0.187 and -0.783
[5]
  remaining NAD: 10 nM (inactive)
[6]
  luciferase signal: 152 AU (inactive)
[7]
  z-score: -0.245 (inactive) and -0.1 (inactive) and 0.365 (inactive)

## Cn1nnnc1SCC1=C(C(=O)O)N2C(=O)[C@@H](NC(=O)[C@@H](O)c3ccccc3)[C@H]2SC1
[1]
  inhibition: 0.99% (inactive)

## CS(=O)(=O)c1ccc([C@@H](O)[C@@H](CF)NC(=O)C(Cl)Cl)cc1
[2]
  survival: 1.92 (inactive)
[9]
  parasite load remaining: 110% (inactive) and 27.9% (inactive)
  viability: 101% and 68.5%
[10]; [19]
  fold change: 0.925 (inactive) and 0.937 (inactive)
[10]; [20]
  fold change: 0.927 and 1.15
[10]; [21]
  cell count: 8300 and 9020
[10]; [22]
  cell count: 8980 and 9620
[4]; [17]
  z-score: -0.214 (inactive) and 0.287 (inactive)
[4]; [18]
  z-score: -1.14 and -0.231
[5]
  remaining NAD: 10 nM (inactive)
[6]
  luciferase signal: 136 AU (inactive)
[7]
  z-score: -1.65 (inactive)

## CC(=O)O[C@H]1CC[C@]2(C)[C@H]3CC=C4[C@@H]5CC(C)(C)CC[C@]5(C(=O)O)CC[C@@]4(C)[C@]3(C)CC[C@H]2C1(C)C
[1]
  inhibition: -0.817% (inactive)

## O=C(O)COCCN1CCN(C(c2ccccc2)c2ccc(Cl)cc2)CC1 (centres undefined)
[2]
  survival: 20 (inactive)
[11]
  inhibition: -12.3% (inactive)
[12]
  inhibition: -1.24% (inactive)
[13]
  fluorescence ratio: 1.01 (inactive)
[3]
  red/green cell ratio (normalised): 0.83 (inactive)
[3]; [15]
  normalised cell number: 1.06
[3]; [16]
  normalised cell number: 0.88
[4]; [17]
  z-score: -0.429 (inactive) and 0.214 (inactive)
[4]; [18]
  z-score: 0.813 and 0.142
[5]
  remaining NAD: 10 nM (inactive)
[6]
  luciferase signal: 76 AU (inactive)
F380Y
  log fold change Tl+ flux: 0.0594 (inactive)
F380Y/beta2Delta
  log fold change Tl+ flux: 0.0743 (active)
[8]
  log fold change Tl+ flux: 0.0148 (inactive)
R275C
  log fold change Tl+ flux: 0.0304 (inactive)
R275C/beta1
  log fold change Tl+ flux: 0.109 (inactive)
R275C/beta2Delta
  log fold change Tl+ flux: 0.056 (inactive)

## O=C(O)c1cn(C2CC2)c2cc(N3CCNCC3)c(F)cc2c1=O
[2]
  survival: 20.5 (inactive)
[1]
  inhibition: -0.391% (inactive)
[3]
  red/green cell ratio (normalised): 1.14 (inactive) and 1.04 (inactive)
[3]; [15]
  normalised cell number: 1.04 and 1.24
[3]; [16]
  normalised cell number: 1.18 and 1.28
[10]; [19]
  fold change: 0.89 (inactive) and 0.772 (inactive) and 0.838 (inactive)
[10]; [20]
  fold change: 1.27 and 3.9 and 0.85
[10]; [21]
  cell count: 9200 and 10000 and 9070
[10]; [22]
  cell count: 10300 and 13000 and 10800
[4]; [17]
  z-score: -0.333 (inactive) and -0.308 (inactive)
[4]; [18]
  z-score: -3.38 and -1.41
[5]
  remaining NAD: 10 nM (inactive)
[6]
  luciferase signal: 76 AU (inactive)
[7]
  z-score: 0.01 (inactive)

## C[C@@H]1O[C@@H](O[C@H]2[C@H](O[C@H]3CC[C@@]4(C)[C@@H](CC[C@]5(C)[C@@H]4CC=C4[C@@H]6CC(C)(C)CC[C@]6(C(=O)O[C@@H]6O[C@H](CO[C@@H]7O[C@H](CO)[C@@H](O[C@@H]8O[C@@H](C)[C@H](O)[C@@H](O)[C@H]8O)[C@H](O)[C@H]7O)[C@@H](O)[C@H](O)[C@H]6O)CC[C@]45C)[C@]3(C)CO)OC[C@H](O)[C@@H]2O)[C@H](O)[C@H](O)[C@H]1O
[1]
  inhibition: 5.65% (inactive)

## C/C=C(/C)C(=O)O[C@H]1Cc2c(ccc3ccc(=O)oc23)OC1(C)C
[1]
  inhibition: 9.34% (inactive)

## CC(C)(C(=O)O)c1ccc(C(O)CCCN2CCC(C(O)(c3ccccc3)c3ccccc3)CC2)cc1 (centres undefined)
[9]
  parasite load remaining: 72.9% (inactive) and 85.2% (inactive) and 65.9% (inactive)
  viability: 89.9% and 71.9% and 128%
[14]
  fluorescence ratio: 1.07 (inactive)
[11]
  inhibition: -4.09% (inactive)
[12]
  inhibition: 1.05% (inactive)
[13]
  fluorescence ratio: 1.04 (inactive)
[3]
  red/green cell ratio (normalised): 1.14 (inactive)
[3]; [15]
  normalised cell number: 0.92
[3]; [16]
  normalised cell number: 1.05
[4]; [17]
  z-score: -0.235 (inactive) and -0.763 (inactive)
[4]; [18]
  z-score: -0.15 and -0.362
[5]
  remaining NAD: 10 nM (inactive)
[6]
  luciferase signal: 40 AU (inactive)
[7]
  z-score: 0.205 (inactive) and 1.1 (inactive) and -0.085 (inactive)
F380Y
  log fold change Tl+ flux: -0.178 (active)
F380Y/beta2Delta
  log fold change Tl+ flux: -0.00892 (inactive)
[8]
  log fold change Tl+ flux: 0.0201 (inactive)
R275C
  log fold change Tl+ flux: 0.00746 (inactive)
R275C/beta1
  log fold change Tl+ flux: -0.0122 (inactive)
R275C/beta2Delta
  log fold change Tl+ flux: -0.0184 (inactive)

## CC(C)c1c(C(=O)Nc2ccccc2)c(-c2ccccc2)c(-c2ccc(F)cc2)n1CC[C@@H](O)C[C@@H](O)CC(=O)O
[1]
  inhibition: 17.2% (inactive)
[10]; [19]
  fold change: 1.27 (inactive)
[10]; [20]
  fold change: 1.55
[10]; [21]
  cell count: 5410
[10]; [22]
  cell count: 4270
[4]; [17]
  z-score: -2.11 (inactive)
[4]; [18]
  z-score: -0.779
[5]
  remaining NAD: 10 nM (inactive)
[6]
  luciferase signal: 28 AU (inactive)
[7]
  z-score: -0.8 (inactive)
